Data: PubChem BioAssay AID1030 (National Center for Advancing Translational Sciences (NCATS), 2008)
Out of some 220,000 compounds screened, about 16,000 (7.3%) were called active. Entries that show only a call come without a potency. Inconclusive results (about 25%) are left out. Only a selection was taken, and actives are over-represented in it overall. Values without a mark were called inactive. Calls come from the whole dose curve; as a rule, active = well fitted inhibition curve with a large enough effect (not every such curve was filed as active); inconclusive = small, poorly fitted or top-dose-only effect, or another doubt; inactive = no such curve, though single readings can be large or run the other way. Peptide text beside a SMILES is read from it. * marks the point of attachment. OPac = O=C(CO*)c1ccccc1; Bz = O=C(c1ccccc1)*
Potency is the fitted concentration of half-maximal effect.

The compounds below were run against Aldehyde dehydrogenase 1A1 (Homo sapiens) (UniProt P00352) (assay: qHTS Assay for Inhibitors of Aldehyde Dehydrogenase 1 (ALDH1A1)). Settings: Purified ALDH1A1, NADH fluorescence, propionaldehyde substrate; series mostly up to 75.3 µM.
Chain of Aldehyde dehydrogenase 1A1 (Homo sapiens) (P00352 whole entry, looked up): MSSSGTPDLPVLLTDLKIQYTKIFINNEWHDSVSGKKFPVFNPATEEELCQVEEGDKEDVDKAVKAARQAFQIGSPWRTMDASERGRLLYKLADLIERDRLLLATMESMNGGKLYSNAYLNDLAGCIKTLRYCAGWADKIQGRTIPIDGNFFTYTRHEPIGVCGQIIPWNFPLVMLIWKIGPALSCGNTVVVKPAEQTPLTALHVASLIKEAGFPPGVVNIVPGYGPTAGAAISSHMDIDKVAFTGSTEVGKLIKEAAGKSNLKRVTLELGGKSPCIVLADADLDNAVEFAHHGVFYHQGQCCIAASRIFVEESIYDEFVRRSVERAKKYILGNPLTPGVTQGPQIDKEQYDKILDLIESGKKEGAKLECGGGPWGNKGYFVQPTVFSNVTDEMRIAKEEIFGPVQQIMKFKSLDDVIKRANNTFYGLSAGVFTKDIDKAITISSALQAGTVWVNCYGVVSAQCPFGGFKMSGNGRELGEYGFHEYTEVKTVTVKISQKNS
In the case of `CC1CCCN(CC(O)COc2ccc3c(c2)OCO3)C1` (stereo not drawn), the Potency was “inactive”. With `CCOc1cccc(/C(O)=C2/C(=O)C(=O)N(CCOC)C2c2ccncc2)c1` (stereo not drawn) the Potency was “inactive”. For `Cc1cccc(S(=O)(=O)CC(=O)Nc2nc(-c3ccccc3)cs2)c1`, the Potency was “inactive”. In the case of `O=C(CNS(=O)(=O)c1ccc(Br)s1)N1CCN(C(=O)c2ccco2)CC1`, the Potency was 39.8 µM (active). For `CCn1c(SCC(=O)c2ccc(Cl)s2)nnc1-c1cccs1`, the Potency was “inactive”. With `C/C(CC(=O)Nc1ccc(C)cc1C)=N\NC(=O)C(C)C` the Potency was “inactive”. For `O=C(NCc1cccnc1)c1cn(-c2ccccc2)nc1-c1cccs1`, the Potency was 3.98 µM (active). With `COC(=O)c1c(NC(=O)CN(c2ccc(C)c(C)c2)S(C)(=O)=O)sc2c1CCCC2` the Potency was “inactive”. `O=C(O)C[C@@H]1NC(=O)[C@H](Cc2ccccc2)NC1=O` was tested, and the Potency was “inactive”. With `O=[N+]([O-])c1ccccc1NCc1ccccc1Cl` the Potency was “inactive”. In the case of `CCOC(=O)c1sc(NC(=O)c2ccncc2)nc1C`, the Potency was “inactive”. For `O=C(N/N=C/c1cc2c(cc1Br)OCO2)C1COc2ccccc2O1` (stereo not drawn), the Potency was 25.1 µM (active). For `CCCCNC(=O)C1CCC(CNS(=O)(=O)c2ccc(NC(C)=O)cc2)CC1` (stereo not drawn), the Potency was “inactive”. For `CN(C(=O)CSc1nnc(Nc2ccccc2)s1)C1CCS(=O)(=O)C1` (stereo not drawn), the Potency was “inactive”. For `COc1cc(NC(=O)CSc2nnc3ccc(-c4ccncc4)nn23)cc(OC)c1`, the Potency was “inactive”. `O=c1[nH]c(=S)[nH]c2[nH]c(=S)[nH]c12` was tested, and the Potency was 10 µM (active). With `Cn1cnnc1Sc1ccc(S(C)(=O)=O)cc1[N+](=O)[O-]` the Potency was “inactive”. For `CCOC(=O)C1=C(CC)Nc2ccccc2N=C1N`, the Potency was “inactive”. In the case of `O=C(NCc1ccco1)c1sc2cccc(F)c2c1Cl`, the Potency was 28.2 µM (active). `CCSc1nnc(NC(=O)c2ccc(C)cc2)s1` was tested, and the Potency was “inactive”. In the case of `COc1ccc(Cc2nnc(NC(=O)c3cc(OC)c(OC)c(OC)c3)s2)cc1OC`, the Potency was “inactive”. In the case of `c1cncc(-c2nc(N3CCNCC3)c3ccccc3n2)c1`, the Potency was “inactive”. For `O=C(CNC(=O)c1ccccc1)NCC(=O)OCC(=O)c1ccccc1` (Bz-Gly-Gly-OPac), the Potency was “inactive”. With `C=CCN(CC=C)S(=O)(=O)c1ccc(C(=O)Nc2nc3c(s2)CCc2ccccc2-3)cc1` the Potency was “inactive”. In the case of `Cc1cc(C)c(NC(=S)N2CCCC2C(=O)O)c(C)c1` (stereo not drawn), the Potency was 22.4 µM (active). For `O=[N+]([O-])c1cc(S(=O)(=O)CCCN2CCOCC2)ccc1F`, the Potency was “inactive”. In the case of `CCOC(=O)c1c(N=CN(C)C)c(C#N)c2n1CCCC2`, the Potency was “inactive”. For `COc1cccc(NC(=O)c2nn(-c3ccc(OC)cc3OC)c(=O)c3ccccc23)c1`, the Potency was “inactive”. For `Cc1nn(-c2ccccc2)c(=O)c2noc(C)c12`, the Potency was “inactive”. With `Cc1cc(C)n2nc(SCC(N)=O)nc2n1` the Potency was “inactive”. For `CCc1[nH]nc(C(=O)N2CCCC(CNS(=O)(=O)c3cccs3)C2)c1C` (stereo not drawn), the Potency was “inactive”. In the case of `CC1Cc2ccccc2N1C1=CC(=O)CC(C)(C)C1` (stereo not drawn), the Potency was “inactive”. `O=C(NCc1ccco1)c1ccc(Cn2c(=O)c3sccc3n(Cc3ccc(F)cc3)c2=O)cc1` was tested, and the Potency was “inactive”. In the case of `Cn1c2ccccc2c(=O)c2c(O)cccc21`, the Potency was “inactive”. `Cc1ccnc(NC(=O)c2ccco2)n1` was tested, and the Potency was “inactive”. For `O=C(/C=C\NCC(=O)c1ccccc1)c1ccccc1`, the Potency was 2.51 µM (active). With `COc1ccccc1Oc1ccc(S(=O)(=O)Nc2cccnc2)cc1` the Potency was “inactive”. With `Cc1cccc(N(C(=O)Cc2cccs2)C(C(=O)NCc2ccco2)c2ccncc2)c1` (stereo not drawn) the Potency was “inactive”. With `CCOC(=O)c1ccc(N2C(=O)CC(N3CCN(C(=O)c4ccccc4)CC3)C2=O)cc1` (stereo not drawn) the Potency was 3.55 µM (active). In the case of `Cc1[nH]n(C)c(=O)c1C(=O)c1c(-c2c(Cl)cccc2Cl)noc1C`, the Potency was 8.91 µM (active). In the case of `COc1ccc2c(c1)CCc1c(C(=O)Nc3c(C)n(C)n(-c4ccccc4)c3=O)noc1-2`, the Potency was “inactive”. With `COc1ccc(OCCCn2cccc2/C=C2/C(=N)N3OC(C)=CC3=NC2=O)cc1` the Potency was “inactive”. In the case of `OCCC1CN(Cc2ccc3nsnc3c2)CCN1C1CCCCC1` (stereo not drawn), the Potency was “inactive”. In the case of `NS(=O)(=O)c1ccc(CCNC(=O)CCCn2c(SCC(=O)N3CCCC3)nc3ccsc3c2=O)cc1`, the Potency was “inactive”. For `Cn1c(N)c(C(=O)COC(=O)c2cnc(Cl)c(Cl)c2)c(=O)n(C)c1=O`, the Potency was 8.91 µM (active). With `CCCC(=O)Nc1nc2ccc(NC(=O)c3c(F)c(F)c(OC)c(F)c3F)cc2s1` the Potency was “inactive”. For `O=C(COC(=O)[C@H](Cc1ccccc1)NC(=O)c1cccs1)Nc1cc(F)ccc1F`, the Potency was 14.1 µM (active). For `CC(C)OCCCNC(=O)c1ccc(C2SCC(=O)N2Cc2ccco2)cc1` (stereo not drawn), the Potency was 10 µM (active). For `CS(=O)(=O)N(CC(=O)NC1CCCC1)Cc1ccc(F)cc1`, the Potency was “inactive”. For `NC1=NC2(CCCCC2)N(c2ccc(F)cc2F)C(N)=N1`, the Potency was “inactive”. With `CCOc1ccc(N(CC(=O)OC)S(=O)(=O)c2c(C)noc2C)cc1` the Potency was “inactive”. In the case of `CC1(C)C(=O)Nc2ccccc2N1C(=O)COC(=O)Cn1cnc2ccccc2c1=O`, the Potency was “inactive”. In the case of `O=C(Cc1ccccc1)NNC(=O)C1CCN(c2ncccn2)CC1`, the Potency was “inactive”. With `CCS(=O)(=O)c1ccc(C(=O)NC)c(Cl)c1Cl` the Potency was “inactive”. `COc1ccccc1NC(=O)CSc1nnc(Cc2cccn2C)n1-c1ccc(F)cc1` was tested, and the Potency was 17.8 µM (active). In the case of `Cc1n[nH]c(=O)n1-c1ccc(C(C)C)cc1`, the Potency was “inactive”. In the case of `O=C(CSc1ccccc1)Nc1ccc(C(=O)Nc2cccc(O)c2)cc1`, the Potency was “inactive”. For `Cc1c(Cl)c([N+](=O)[O-])nn1CC(=O)NCC1CCCO1` (stereo not drawn), the Potency was “inactive”. In the case of `COC(=O)C1=C(C)NC(=O)NC1/C=C/c1ccccc1` (stereo not drawn), the Potency was “inactive”. With `Cc1cc(C)cc(NC(=O)COC(=O)c2cc(C)oc2C)c1` the Potency was “inactive”. `O=C(COc1ccc(Cl)cc1)NCc1nnc(SCC(=O)NCC2CCCO2)o1` (stereo not drawn) was tested, and the Potency was “inactive”. `Nn1c(Cc2cccc3ccccc23)nnc1SCC(=O)N1CC(=O)Nc2ccccc21` was tested, and the Potency was 17.8 µM (active). For `Cc1c(Cl)cccc1NC(=O)Nc1ccc(C(=O)N2CCCC2)cc1`, the Potency was 20 µM (active). For `Cc1ccc(CN2CCC(N3CCC(C(=O)NCC4CCCO4)CC3)CC2)o1` (stereo not drawn), the Potency was “inactive”. For `Cc1ccc(NC(=O)N2CCSc3ccccc32)cc1`, the Potency was “inactive”. With `CCOC(=O)C1=C(C)N=C2c3ccccc3C(=O)C2C1c1ccc(Br)cc1` (stereo not drawn) the Potency was “inactive”. `COc1ccc(-c2ccc(OC(=O)NC3CCS(=O)(=O)C3)cc2)cc1` (stereo not drawn) was tested, and the Potency was “inactive”. `Cc1ccc(NC(=O)Nc2ccccc2)c(Br)c1` was tested, and the Potency was “inactive”. `CO/N=C(\N)c1ccc([N+](=O)[O-])cc1` was tested, and the Potency was “inactive”. `Cc1ccccc1-c1ccc(C(=O)O)s1` showed an activity, negative = inhibition of -7.43% [at 120 µM]. `CCn1c(SCC(=O)c2ccc3ccccc3c2)nnc1-c1cccs1` was tested, and the Potency was “inactive”. For `C=C(C(C)=O)C(O)c1ccc([N+](=O)[O-])cc1` (stereo not drawn), the Potency was “inactive”. With `CN1CCN(c2ccc(NC(=O)c3ccc4c(c3)OCCO4)cc2Cl)CC1` the Potency was “inactive”. `COCCCNC(=O)C1CCC(CNS(=O)(=O)c2ccc(OC)cc2)CC1` (stereo not drawn) was tested, and the Potency was “inactive”. For `Cn1c(SCC(=O)NC2CCCCC2)nnc1-c1ccc(N)cc1`, the Potency was “inactive”. `Cc1ccc(S(=O)(=O)NCCSC(C)(C)C)cc1` was tested, and the Potency was 17.8 µM (active). In the case of `CCOC(=O)c1c(NC(=O)CCl)sc(C(=O)N(CC)CC)c1C`, the Potency was 10 µM (active). With `Cc1cccc2cc(CN(Cc3ccc4c(c3)OCO4)Cc3nnnn3C3CCCC3)c(=O)[nH]c12` the Potency was 11.2 µM (active). With `COc1ccccc1CSc1nc2ccccc2[nH]1` the Potency was “inactive”. With `O=C(COc1ccc([N+](=O)[O-])cc1Cl)Nn1cnnc1` the Potency was “inactive”. With `O=C(CNS(=O)(=O)c1cccc(C(F)(F)F)c1)Nc1ccccc1F` the Potency was 31.6 µM (active). In the case of `O=C(O)Cc1ccc(NCc2ccccc2Cl)cc1`, the Potency was “inactive”. For `O=C(CC1CCCCC1)Nc1c2c(nn1-c1ccc(F)cc1)CS(=O)(=O)C2`, the Potency was 7.94 µM (active). With `Cc1ccc(NC(=O)O[C@@H]2C(=O)c3cc(Br)ccc3O[C@H]2c2ccc3c(c2)OCO3)cc1Br` the Potency was “inactive”. `CC(=O)Cc1nsc(NC(=O)c2ccc(Cl)cc2Cl)n1` was tested, and the Potency was “inactive”. For `O=C(Nc1ccc(Cl)cn1)c1ccc2c(c1)OCCO2`, the Potency was “inactive”. For `O=C(c1cc(-c2ccccc2O)on1)N1CCCC1`, the Potency was “inactive”. In the case of `O=C(N/N=C\c1ccc(Br)cc1)c1ccc(Cn2cccn2)o1`, the Potency was “inactive”. For `O=C(CC(=O)N/N=C\c1ccc(F)cc1)NCCc1ccccc1`, the Potency was “inactive”. In the case of `O=C(Nc1ccon1)c1sc2ccccc2c1Cl`, the Potency was “inactive”. `COc1ccc(/C(O)=C2/C(=O)C(=O)N(CCCN(C)C)C2c2ccccc2)cc1OC` (stereo not drawn) was tested, and the Potency was “inactive”. With `CCC(=O)Nc1ccc2c(c1)nc(CCN1CCN(C)CC1)n2C` the Potency was “inactive”. For `CCC(C)(C)n1nnnc1C(c1cccs1)N1CCN(Cc2ccccc2)CC1` (stereo not drawn), the Potency was “inactive”. `Cn1nnnc1SCC(=O)NNC(=O)c1ccc(Br)cc1` was tested, and the Potency was “inactive”. With `COCCCNCC(=O)Nc1sc(C)c(C)c1C(=O)OC` the Potency was 11.2 µM (active). With `O=C(NCc1ccco1)c1cc2sccc2n1Cc1ccc(F)cc1` the Potency was “inactive”. For `O=C(CCc1ccccc1)NNC(=O)c1ccc(Br)cc1`, the Potency was “inactive”. For `CC(=O)Nc1ccc(S(=O)(=O)N(C)c2ccc(OCC(=O)OCC(=O)N3CCCCC3)cc2)cc1`, the Potency was “inactive”. `O=C1N/C(=C/c2cccn2-c2ccccc2)C(=O)N1c1cccc(Cl)c1` was tested, and the Potency was “inactive”. In the case of `Cc1ccc(-n2c(N)c(C(=O)N3CCOCC3)sc2=S)c(C)c1`, the Potency was 10 µM (active). For `Clc1ncn(CCOc2ccccc2)c1Cl`, the Potency was “inactive”. In the case of `CCS(=O)(=O)c1ccc2oc(SCC(=O)N3c4ccccc4CC3C)nc2c1` (stereo not drawn), the Potency was 28.2 µM (active). For `CC(C)C[C@H](NC(=O)[C@H](O)[C@H](N)Cc1ccccc1)C(=O)O`, the Potency was “inactive”. In the case of `C/C(=N\NC(=O)c1ccc(CSc2nc(C)cc(C)n2)cc1)C1CCCCC1`, the Potency was 3.55 µM (active). With `CC1(C)CC(=O)C=C(N2CCOCC2)C1` the Potency was “inactive”. In the case of `Cc1cc([N+](=O)[O-])c(N2CCC[C@@H]2C(=O)O)c([N+](=O)[O-])c1`, the Potency was “inactive”. For `CCOc1ccc(OCC)c(NC(=O)C2CCN(S(=O)(=O)c3c(C)noc3C)CC2)c1`, the Potency was “inactive”. In the case of `O=C1CCC[C@@H]2CC(N3CCCCC3)C[C@@H]3CCN1[C@H]23` (stereo partly drawn), the Potency was “inactive”.
